Laboratory results taken from PubChem BioAssay (NCATS).
Records with an inconclusive call do not appear. Calls of active or inactive are those of the source. Unless noted, the call rests on the fitted dose curve; in most records, active means well fitted curve in the direction sought with a large enough effect; inconclusive means small, poorly fitted or top-dose-only effect, or another doubt; inactive means no such curve, though single readings can be large; an effect the other way counts as inactive or inconclusive.

What was measured:
[1] = qHTS Assay for Identification of Small Molecule Agonists for Thrombopoietin (TPO) Signaling Pathway (AID 917)
Summary of the method: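 Murine Ba/F3 cells stably expressing human TPO receptor and a Glycoprotein IIb promoter–luciferase reporter were IL-3-starved overnight, then treated with compounds plus TPO (26 pM final, its EC50) for 24 hrs at 37 C; luminescence was read.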

[2] = biological target: Muscarinic acetylcholine receptor M1 (Rattus norvegicus) (UniProt P08482); experiment: qHTS Assay for Antagonists of Acetylcholine Muscarinic M1 Receptor: Measurement of IP-One Response (AID 944); further: nearly all actives have a fitted effect of over 75% in size
Summary of the method: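 M1-CHO (rat), 2000 cells/well, overnight recovery; cpd 10 min; carbachol EC80 (200 nM), 30 min, HEPES buffer + 50 mM LiCl pH 7.4; IP-One HTRF, Ex 337, Em 620/665 nm.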

[3] = biological target: Pyruvate kinase (Leishmania mexicana) (UniProt Q27686); experiment: qHTS Validation Assay for Inhibitors of Leishmania Mexicana Pyruvate Kinase (AID 945)
Summary of the method: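 An endpoint luciferase assay: 0.2 nM LmPYK E451W turns over 0.5 mM PEP with 0.1 mM ADP for 1 h at room temperature, pH 7.2, before PKLight addition. Values are normalized to DMSO-only wells.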

[4] = Confirmation and Secondary Assay for Modulators of Hemoglobin Beta Chain Splicing at IVS2 654 locus (AID 910);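 further: HeLa cells stably carrying EGFP split by mutant beta-globin IVS2-654 intron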
Summary of the method: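 HeLa cells stably expressing EGFP interrupted by β-globin IVS2-654 intron, seeded overnight in Opti-MEM/2% FCS, then treated 2 days at 37 °C. Restored splicing read as total peak GFP intensity per well by laser scanning cytometry (488 nm excitation, 500–520 nm emission); 500 nM antisense PNA as control.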

[5] = Confirmation and Secondary Assay for Modulators of Hemoglobin Beta Chain Splicing at IVS2 705 locus (AID 930);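 further: HeLa cells stably expressing the EGFP-705 splicing reporter; GFP fluorescence per well restored by corrected splicing of the IVS2-705 intron in EGFP; series mostly up to about 46 µM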
Summary of the method: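 Per-well GFP, captured at 1 x 8 µm resolution with 488 nm excitation, served as the read-out for HeLa EGFP-705 cells incubated 2 days with test compound versus DMSO.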

[6] = biological target: Pyruvate kinase PKM (Homo sapiens) (UniProt P14618); experiment: qHTS Assay for Activators of Human Muscle Pyruvate Kinase (AID 954; active means well fitted curve in the direction sought with a large enough effect, not every such curve was filed as active)
Summary of the method: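 Human PKM2 activity is measured as ATP generation, detected by luciferase-coupled luminescence. The enzyme (0.1 nM) acts on 0.5 mM PEP and 0.1 mM ADP for 1 h at ambient temperature; data are normalized to uninhibited and full-inhibition wells.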

[7] = Cell Viability - LYMP2-001 (AID 921); further: series mostly up to about 92 µM; nearly all actives have a fitted effect of over 70% in size
Summary of the method: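 Human lymphoblastoid cells (Coriell), 2500 per well, were preincubated 5 hr at 37 C, then exposed to compounds in complete medium for 24 hr at 37 C. Cellular ATP was read by CellTiter-Glo luminescence; AC50 from Hill fits of concentration-response data.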

[8] = MultiTox-Fluor Cytotoxicity Assay - LYMP1-001 - Dead Cells (AID 946)
Summary of the method: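 Cytotoxicity as increased dead-cell protease fluorescence (bis-AAF-R110, 485/520 nm), read 60 min after MultiTox-Fluor reagent. Human lymphoblastoid line exposed 16 h; Hill-fitted AC50, with DMSO as 0% and 15 uM tetraoctylammonium bromide as 100%.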

[9] = MultiTox-Fluor Cytotoxicity Assay - LYMP1-001 - Live Cells (AID 947)
[10] = Cell Viability - LYMP1-002 - Assay at 16 hr (AID 948)
Summary of the method: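 Human lymphoblastoid cells (LYMP1-002), 2500/well, were preincubated 5 hr at 37 C, then exposed to compounds for 16 hr at 37 C in complete medium. Cellular ATP was read by CellTiter-Glo luminescence after 30 min at room temperature; AC50 from Hill fits.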

[11] = MultiTox-Fluor Cytotoxicity Assay - LYMP1-002 - Live Cells (AID 955)
Summary of the method: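 Read-out is live-cell protease activity (cell-permeant GF-AFC substrate, fluorescence Ex/Em=405/510), where a decrease indicates acute toxicity. Human lymphoblastoid cells were treated 16 hours at 37 C in a concentration series, and AC50 values came from standard Hill modelling.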

[12] = MultiTox-Fluor Cytotoxicity Assay - LYMP1-002 - Dead Cells (AID 960); further: nearly all actives have a fitted effect of over 60% in size
Summary of the method: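 LYMP1-002 cells 2500/well; 5 hr 37 C pre-incubation; compound 16 hr 37 C; MultiTox-Fluor reagent 60 min RT; dead-cell fluor Ex/Em 485/520. Norm. to DMSO (0%) vs 15 uM tetraoctylammonium bromide (100%); Hill AC50.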

[13] = MultiTox-Fluor Cytotoxicity Assay - LYMP1-003 - Dead Cells (AID 961); further: nearly all actives have a fitted effect of over 70% in size
Summary of the method: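 Dead-cell protease release, detected as bis-AAF-R110 fluorescence at 485/520 nm, was measured in LYMP1-003 cells after 16 h compound treatment at 37 C. AC50 values came from Hill-modeled qHTS curves normalized to DMSO (0%) and 15 uM tetraoctylammonium bromide (100%).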

[14] = MultiTox-Fluor Cytotoxicity Assay - LYMP1-003 - Live Cells (AID 962);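 further: cytotoxic hits lower the live-cell protease signal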
Summary of the method: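 qHTS, 1536-well; 2500 cells/well LYMP1-003; 5 hr 37 C settle; cpd 16 hr 37 C; MultiTox-Fluor reagent 60 min RT; live-cell protease fluor. 405/510; Hill-fit AC50; tetraoctylammonium bromide pos. ctrl.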

[15] = Cell Viability - LYMP1-003 - Assay at 24 hr (AID 963)
Summary of the method: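 Cells seeded at 2500/well, 5 hr at 37 C; compounds added; 24 hr at 37 C; CellTiter-Glo added, 30 min room temperature; luminescence read. Decrease in ATP taken as cytotoxicity, AC50 from Hill modelling.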

[16] = Cell Viability - LYMP1-003 - Assay at 40 hr (AID 964); further: series mostly up to about 92 µM; nearly all actives have a fitted effect of over 60% in size
Summary of the method: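 Cells were seeded at 2500 per well and incubated 5 hr at 37 C. Compounds were added across a concentration series and left 40 hr at 37 C. CellTiter-Glo was added for 30 min at room temperature before luminescence reading.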

[17] = Cell Viability - LYMP2-003 (AID 965);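 further: cells exposed to compounds for 24 h before reading; nearly all actives have a fitted effect of over 50% in size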
Summary of the method: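 Human lymphoblastoid cells (2500/well) were pre-incubated 5 hr at 37 C, then exposed to compounds over a concentration range for 24 hr at 37 C. Intracellular ATP was read by CellTiter-Glo luminescence; AC50 came from Hill-equation fits.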

[18] = Cell Viability - LYMP2-004 (AID 966); further: nearly all actives have a fitted effect of over 65% in size
Summary of the method: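 Cells seeded 2500/well, rested 5 hr at 37 C, dosed across a concentration series, incubated 24 hr at 37 C, then CellTiter-Glo added for 30 min at room temperature and luminescence read. Hill fitting gave AC50.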

[19] = Cell Viability - LYMP2-005 (AID 967); further: series mostly up to about 92 µM
Summary of the method: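 CellTiter-Glo luminescence (cellular ATP) read-out; LYMP2-005 lymphoblastoid cells, 2500/well, 5 h pre-incubation, then 24 h compound exposure at 37 C in complete medium. Tetraoctylammonium bromide positive control; AC50 by standard Hill fit.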

[20] = Cell Viability - LYMP2-009 (AID 968); further: series mostly up to about 92 µM; nearly all actives have a fitted effect of over 55% in size

Measured: outcome

Pyruvate kinase (Leishmania mexicana), sequence (Q27686 2-499 E452W): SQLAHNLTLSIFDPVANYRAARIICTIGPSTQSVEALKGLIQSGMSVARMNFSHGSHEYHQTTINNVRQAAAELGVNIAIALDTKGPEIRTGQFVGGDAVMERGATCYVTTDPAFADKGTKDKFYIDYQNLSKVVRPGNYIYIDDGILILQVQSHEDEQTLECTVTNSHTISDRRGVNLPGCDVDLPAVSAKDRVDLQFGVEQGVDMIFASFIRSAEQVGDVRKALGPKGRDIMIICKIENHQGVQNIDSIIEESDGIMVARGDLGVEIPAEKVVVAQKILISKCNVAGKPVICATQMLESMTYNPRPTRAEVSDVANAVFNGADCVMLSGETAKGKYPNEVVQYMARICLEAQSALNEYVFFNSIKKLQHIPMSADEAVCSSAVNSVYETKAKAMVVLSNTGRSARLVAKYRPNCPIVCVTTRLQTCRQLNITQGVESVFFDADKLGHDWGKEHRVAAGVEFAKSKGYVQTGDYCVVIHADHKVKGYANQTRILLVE
Pyruvate kinase PKM (Homo sapiens), sequence (P14618 whole entry, looked up): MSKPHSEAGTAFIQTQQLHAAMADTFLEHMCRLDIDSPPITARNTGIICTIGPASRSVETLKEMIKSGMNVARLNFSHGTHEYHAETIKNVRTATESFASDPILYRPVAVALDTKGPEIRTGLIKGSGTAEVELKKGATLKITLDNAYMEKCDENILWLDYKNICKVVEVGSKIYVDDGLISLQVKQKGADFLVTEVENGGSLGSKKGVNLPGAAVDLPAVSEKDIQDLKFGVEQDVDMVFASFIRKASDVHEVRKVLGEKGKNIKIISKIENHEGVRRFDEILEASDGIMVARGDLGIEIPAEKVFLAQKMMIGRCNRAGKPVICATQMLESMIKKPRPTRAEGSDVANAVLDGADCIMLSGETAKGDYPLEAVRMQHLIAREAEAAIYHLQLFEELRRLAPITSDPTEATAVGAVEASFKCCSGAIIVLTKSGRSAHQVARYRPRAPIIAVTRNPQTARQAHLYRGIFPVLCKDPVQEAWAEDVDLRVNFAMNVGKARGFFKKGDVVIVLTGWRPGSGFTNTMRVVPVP
Muscarinic acetylcholine receptor M1 (Rattus norvegicus), sequence (P08482 whole entry, looked up): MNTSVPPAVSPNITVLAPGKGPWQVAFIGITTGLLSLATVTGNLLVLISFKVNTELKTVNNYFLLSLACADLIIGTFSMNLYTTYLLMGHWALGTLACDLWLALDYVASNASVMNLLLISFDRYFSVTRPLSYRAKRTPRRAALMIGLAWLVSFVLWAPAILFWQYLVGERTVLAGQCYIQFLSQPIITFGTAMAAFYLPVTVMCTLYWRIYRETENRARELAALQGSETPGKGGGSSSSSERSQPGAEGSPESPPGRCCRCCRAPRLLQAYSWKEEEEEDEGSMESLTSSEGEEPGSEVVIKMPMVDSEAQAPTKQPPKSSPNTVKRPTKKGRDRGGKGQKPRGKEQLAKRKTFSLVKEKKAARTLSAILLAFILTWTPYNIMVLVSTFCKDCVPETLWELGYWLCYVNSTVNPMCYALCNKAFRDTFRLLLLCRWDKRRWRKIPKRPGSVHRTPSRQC

COc1ccc2c(c1OC)C(=O)OC2[C@H]1c2c(cc3c(c2OC)OCO3)CCN1C (stereo partly specified)
inactive: [1] | [2] | [3]

Cc1ccc(O)c(C(CCN(C(C)C)C(C)C)c2ccccc2)c1 (stereo unspecified)
inactive: [4] | [5]

C[C@@]12C(=O)OC(=O)[C@@]1(C)C1CCC2O1
inactive: [4] | [5]

OCC(O)C(O)C(O)CO (stereo unspecified)
inactive: [4] | [5]

CN(C)CC[C@H](c1ccc(Cl)cc1)c1ccccn1
inactive: [1] | [3] | [6]

c1coc(CNc2ncnc3nc[nH]c23)c1
inactive: [4] | [5]

O=c1c(O)c(-c2ccc(O)c(O)c2)oc2cc(O)ccc12
inactive: [4]

CCC(C(=O)O)C1CCC(C)C(C(C)C(O)C(C)C(=O)C(CC)C2OC3(C=CC(O)[C@@]4(CC[C@](C)(C5CC[C@@](O)(CC)C(C)O5)O4)O3)C(C)CC2C)O1 (stereo partly specified)
inactive: [4] | [5]

COc1ccc(C(C)=O)c(O)c1
inactive: [4] | [5]

Oc1cc2c(cc1O)C1c3ccc(O)c(O)c3OCC1(O)C2 (stereo unspecified)
inactive: [4] | [5]

Cc1cc(O)c2c(c1)C(=O)c1cccc(O)c1C2=O
inactive: [4] | [7] | [5] | [8] | [9] | [10] | [11] | [12] | [13] | [14] | [15] | [16] | [17] | [18] | [19] | [20]

CC(Cc1ccc(O)c(O)c1)(NN)C(=O)O (stereo unspecified)
inactive: [4] | [5]

CCCCCCCCCCCC(CC1OC(=O)C1CCCCCC)OC(=O)C(CC(C)C)NC=O (stereo unspecified)
inactive: [4] | [5]
